Assay [1] deals with RUNX1 (UniProt Q01196). Briefly: RUNX1 binding intensity (PBM fluorescence), RUNX1 alone (arbitrary fluorescence units); higher = stronger binding. Conditions: RUNX1 concentration 2 nM; ETS1 concentration 0 nM. On the procedure:
(§1)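 Cooperative gcPBM on 36-bp genomic probes with neighbouring ETS1 and RUNX1 sites. Recombinant human RUNX1 (2 nM) was incubated alone or with ETS1 (25 nM) and detected with anti-RUNX1 antibody plus Alexa488 secondary. Values are medians over 4 replicate spots; the RUNX1+ETS1 data were normalised to the RUNX1-only data. The probes sit in constant array flanks that are not printed.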

Assay [2] has as its target RUNX1 (UniProt Q01196). As to the kind of experiment: RUNX1 binding intensity (PBM fluorescence) in presence of ETS1, normalised to RUNX1-only experiment (arbitrary fluorescence units); higher = stronger binding. Conditions: RUNX1 concentration 2 nM; ETS1 concentration 25 nM. As for the experimental part: as §1
The target in assay [3] is T1, ETS1 (UniProt P14921).
T1 sequence: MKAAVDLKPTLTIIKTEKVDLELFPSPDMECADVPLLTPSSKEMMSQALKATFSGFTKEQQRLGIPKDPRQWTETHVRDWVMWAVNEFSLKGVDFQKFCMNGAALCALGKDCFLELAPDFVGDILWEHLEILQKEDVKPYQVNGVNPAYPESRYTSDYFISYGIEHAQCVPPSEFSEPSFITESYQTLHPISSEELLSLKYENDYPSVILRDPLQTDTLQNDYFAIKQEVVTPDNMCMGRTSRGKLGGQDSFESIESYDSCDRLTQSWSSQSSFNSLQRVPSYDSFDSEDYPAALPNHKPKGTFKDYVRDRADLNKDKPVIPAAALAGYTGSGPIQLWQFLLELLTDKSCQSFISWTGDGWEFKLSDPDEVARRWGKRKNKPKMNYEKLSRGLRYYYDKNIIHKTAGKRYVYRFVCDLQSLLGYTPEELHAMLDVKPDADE
As to the kind of experiment: ETS1 binding intensity (PBM fluorescence) in presence of RUNX1, normalised to ETS1-only experiment (arbitrary fluorescence units); higher = stronger binding. The following applies: ETS1 concentration 1 nM; RUNX1 concentration 25 nM.
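Wherever RUNX1 binding intensity (PBM fluorescence) in presence of ETS1, normalised to RUNX1-only experiment is given: Full-length recombinant human ETS1 or RUNX1 bound to double-stranded 36-bp genomic probes on microarrays, detected by protein-specific primary antibody and Alexa488 secondary, spot fluorescence as median of four replicate spots.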
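Wherever RUNX1 binding intensity (PBM fluorescence), RUNX1 alone is given: Full-length recombinant human RUNX1 bound to double-stranded 36-bp genomic probes on a high-density microarray, scored as Alexa488 fluorescence per spot via anti-RUNX1 antibody, median of four replicate spots.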

Chain of RUNX1 (Q01196 whole entry): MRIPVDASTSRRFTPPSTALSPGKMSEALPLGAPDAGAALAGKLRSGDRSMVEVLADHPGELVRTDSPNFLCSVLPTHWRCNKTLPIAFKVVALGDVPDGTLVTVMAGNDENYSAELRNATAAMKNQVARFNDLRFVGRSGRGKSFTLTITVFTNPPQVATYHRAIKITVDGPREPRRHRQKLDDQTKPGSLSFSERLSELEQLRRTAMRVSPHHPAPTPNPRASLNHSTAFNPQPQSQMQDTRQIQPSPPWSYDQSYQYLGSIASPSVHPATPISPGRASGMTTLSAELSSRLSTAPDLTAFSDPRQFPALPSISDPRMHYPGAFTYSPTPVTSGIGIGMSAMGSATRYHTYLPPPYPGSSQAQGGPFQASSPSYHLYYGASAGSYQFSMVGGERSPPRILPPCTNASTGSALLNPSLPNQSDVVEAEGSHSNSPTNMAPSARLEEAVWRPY

As to ACTCACACCACGGAAACTGCGGCTCGGCAGGCTGAG, the RUNX1 binding intensity worked out at 808 in assay [1] and 885 in assay [2].
As for CACTTCCTGCCCTCTTCCACTTTCAAAACCACATCA, the RUNX1 binding intensity in assay [1] was found to be 4540; in assay [2], 9880. Besides, the ETS1 binding intensity in assay [3] came to 1850.
TGCAGCGCATCCTGGGACGTGCGGGCGGTGCATGAG: the figures for the RUNX1 binding intensity in assay [1] and in assay [2] were 727 and 923, respectively.
For the sequence AGAGCGAGGAGGACTTCCTGCGGCAGGTCGGCGTGA, the RUNX1 binding intensity is 652 in assay [1] and 1080 in assay [2]. Further, the ETS1 binding intensity in assay [3] is 622.
The like results for CCCCGGGAAGGGAAGTTTGTGGCGGAGGAGGTTCGT were, in that order, 805, 934 and 589.
The like results for GGCAGCCGGCTTCCGGCTGTGGGTGGTGCGGGGGAC were, in that order, 676, 1540 and 1820.
The corresponding values for TTACAGGGGCCGGAAGTGGCCTGCGGGCGGAGAAGT are 753, 2020 and 30900.
Regarding AATCATCAGGGAAATGCAAATCAAAACCACAATCAG, the RUNX1 binding intensity in assay [1] stood at 1480; in assay [2], 1300. The ETS1 binding intensity in assay [3] amounted to 1200.
Turning to TCCCTCCTTCCGCTCTGGTTTTGTGGTTGCTTGCTG, the RUNX1 binding intensity amounted to 1490 in assay [1] and 3330 in assay [2]. Further, the ETS1 binding intensity in assay [3] is 1620.
For CCGGGAAGGCGGAAGCAGCAGAGACGCCGCAAGGCC, the RUNX1 binding intensity worked out at 823 in assay [1] and 980 in assay [2]. The ETS1 binding intensity in assay [3] was 1560.
Turning to CACCAGGACGCAACAGGAAACCACAAAGGCCTGAGA, the RUNX1 binding intensity in assay [1] amounted to 2660; in assay [2] it was 5270. The ETS1 binding intensity in assay [3] was 6500.
The like results for TTACAATCATTTCCTCTCTGTGGTTTGGTGACAAAT were, in that order, 1620, 3180 and 2000.
The corresponding values for GTATGGGAAGTGATCTGGCTGCAAACCGCAAGAGAG are 4520, 7290 and 2730.
CGAACTCCCGTCCGGCCGCGCCCGCAGCCCGCCGCC: the RUNX1 binding intensity in assay [1] turned out to be 960; in assay [2], 1130.
Consider ACCAACCGGAAGTGATCGTGTTGTGGCCGAAGGAGG, for which the RUNX1 binding intensity in assay [1] is 785; in assay [2], 1590. Further, the ETS1 binding intensity in assay [3] came out at 18100.
The corresponding values for GCCCGCCCCGGAAGTGCAAACTGTGTGGTCTGGCAG are 867, 1330 and 7090.

The record behind these values is the supplement of paper PMC10681739.
